About 79,000 compounds went through this panel and 15% of them were active in at least one assay; those are over-represented in the sample as a whole. Values without a mark were called inactive. The source made the active and inactive calls. Cut-off read from the data, not from the text of the source: active = growth inhibition above about 70%; inactive = the rest.
Key:
[1] = NCI Yeast Anticancer Drug Screen. Data for the rad50 strain (AID 155);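 note: 0% = growth of vehicle-only cultures of the same strain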; conditions: S. cerevisiae rad50 strain growth inhibition, stronger effect = higher value
How it was run: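 Growth of the mutant yeast was measured after compound exposure and referenced to vehicle-treated cultures.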

[2] = NCI Yeast Anticancer Drug Screen. Data for the mec2-1 strain (AID 157); conditions: S. cerevisiae mec2-1 strain, stronger effect = higher value
How it was run: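 Cells of the genetically defined mec2-1 yeast strain are incubated with test compound. Inhibition of growth is calculated against vehicle-treated controls.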

[3] = NCI Yeast Anticancer Drug Screen. Data for the sgs1 mgt1 strain (AID 161);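 note: 0% = growth of cultures given vehicle only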; conditions: S. cerevisiae sgs1 mgt1 strain, stronger effect = higher value
How it was run: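 Test agents were incubated with a DNA-repair-mutant yeast strain. Growth was then read and compared against vehicle-treated controls.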

[4] = NCI Yeast Anticancer Drug Screen. Data for the cln2 rad14 strain (AID 165);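 note: 0% = growth equal to vehicle treated cultures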; conditions: S. cerevisiae cln2 rad14 strain, stronger effect = higher value
How it was run: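 The screen exposed genetically defined yeast (cln2 rad14) to test compounds and scored growth inhibition relative to vehicle-treated controls.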

[5] = NCI Yeast Anticancer Drug Screen. Data for the bub3 strain (AID 167); conditions: S. cerevisiae bub3 mutant strain, stronger effect = higher value
How it was run: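 Whole-cell yeast assay. The mutant strain was incubated with compounds, and growth inhibition was determined by comparison with vehicle-treated cells.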

[6] = NCI Yeast Anticancer Drug Screen. Data for the mlh1 rad18 strain (AID 175); conditions: S. cerevisiae mlh1 rad18 strain growth inhibition, stronger effect = higher value
How it was run: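 Compound-treated yeast growth, normalised to vehicle controls. Strain bears defined DNA repair mutations.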

[7] = at 5.0 µM (retest, dose inferred, filed as 0.5)
[8] = at 50.0 µM (retest, dose inferred, filed as 5.0)

Compound	growth inhibition [1, 7]	growth inhibition [1, 8]	growth inhibition ([1]; at 50.0 µM)	growth inhibition [2, 7]	growth inhibition [2, 8]	growth inhibition ([2]; at 50.0 µM)	growth inhibition [3, 7]	growth inhibition [3, 8]	growth inhibition ([3]; at 50.0 µM)	growth inhibition [4, 7]	growth inhibition [4, 8]	growth inhibition ([4]; at 50.0 µM)	growth inhibition [5, 7]	growth inhibition [5, 8]	growth inhibition ([5]; at 50.0 µM)	growth inhibition [6, 7]	growth inhibition [6, 8]	growth inhibition ([6]; at 50.0 µM)
CCCCN(CCCC)CC(O)c1ccc(CCc2ccccc2)cc1 (stereo not given)	-6%	91% (active)	99.2% (active)	22%	92% (active)	98.7% (active)	13%	99% (active)	99.5% (active)	-7%	88% (active)	98.7% (active)	-4%	92% (active)	76.2% (active)	28%	97% (active)	99.3% (active)
Cc1ccc(O)cc1CCCCO	2%	-4%	-7.45%	0%	-1%	-2.1%	-1%	-2%	-3.55%	-2%	7%	74.6% (active)	-11%	0%	-5.95%	0%	-2%	-3.45%
CCCCC(CSC#N)SC#N (stereo not given)	14%	98% (active)	99% (active)	14%	98% (active)	98.3% (active)	12%	97% (active)	97.2% (active)	3%	95% (active)	97.2% (active)	16%	97% (active)	98% (active)	24%	98% (active)	98.3% (active)
CCCCCCCCCCCCCCCc1ncc(C)[nH]1	69%	69%	99.1% (active)	72% (active)	99% (active)	99.4% (active)	91% (active)	99% (active)	99.4% (active)	28%	98% (active)	97.4% (active)	75% (active)	99% (active)	99.5% (active)	50%	99% (active)	99% (active)
O=c1c2ccccc2sc2c1c(N(CCO)CCO)cc1ccccc12	45%	94% (active)	97.5% (active)	6%	94% (active)	95.8% (active)	12%	93% (active)	97.9% (active)	-7%	78% (active)	96.2% (active)	-5%	93% (active)	96.8% (active)	19%	95% (active)	97.6% (active)
NC1C(=O)C2CCCCC2C(=O)C1C(=O)c1ccccc1 (stereo not given)	-2%	28%	-0.5%	4%	17%	16.4%	-1%	-6%	23.4%	1%	10%	-55.4%	5%	49%	73.9% (active)	3%	24%	48.1%
CS(=O)(=O)c1cc(=O)c2ccccc2s1	6%	99% (active)	97.2% (active)	23%	99% (active)	96.6% (active)	21%	99% (active)	97.5% (active)	10%	99% (active)	84.7% (active)	-3%	100% (active)	31.6%	17%	99% (active)	97.8% (active)
CC1CN(C(=S)NNC(C)c2cc3ccccc3cn2)CC(C)O1 (stereo not given)	30%	96% (active)	87% (active)	38%	99% (active)	89.8% (active)	26%	98% (active)	90.5% (active)	15%	98% (active)	90% (active)	39%	99% (active)	88.2% (active)	39%	98% (active)	91.3% (active)
COc1ccc(C2SCC(=O)N2c2ccc(-c3ccc(-n4c(-c5ccccc5)nc5ccccc5c4=O)cc3)cc2)cc1 (stereo not given)	0%	33%	21.6%	1%	28%	34.1%	7%	57%	57.4%	42%	41%	13.5%	24%	69%	70.9% (active)	18%	68%	58.1%
Cc1ccc(C(C)C)c(O)c1N/N=C/c1cc(Cl)ccc1O	2%	55%	73% (active)	3%	25%	-0.3%	1%	82% (active)	41.9%	2%	26%	-4.05%	1%	48%	58.1%	2%	83% (active)	36.8%
